# In PubChem BioAssay AID720700 (The Scripps Research Institute Molecular Screening Center, 2013):
# Among all 370,000 compounds or so, about 3,100 (0.84%) were called active. Only a selection was taken, and actives are over-represented in it overall. A number with no mark means an inactive call. Cut-off read from the data, not from the text of the source: active = inhibition above about 9.5%; inactive = the rest.
# Molecular target: 1-phosphatidylinositol 4,5-bisphosphate phosphodiesterase gamma-1 (Homo sapiens) (UniProt P19174)
# Experiment: blockers of human PLCG1 activity – biochemical, fluorescence, purified enzyme, primary screen (AID 720700)
# Settings: purified PLC-gamma1, fluorogenic substrate, at 12.2 µM, active compounds read high
# Sequence of 1-phosphatidylinositol 4,5-bisphosphate phosphodiesterase gamma-1 (Homo sapiens) (P19174 whole entry, looked up): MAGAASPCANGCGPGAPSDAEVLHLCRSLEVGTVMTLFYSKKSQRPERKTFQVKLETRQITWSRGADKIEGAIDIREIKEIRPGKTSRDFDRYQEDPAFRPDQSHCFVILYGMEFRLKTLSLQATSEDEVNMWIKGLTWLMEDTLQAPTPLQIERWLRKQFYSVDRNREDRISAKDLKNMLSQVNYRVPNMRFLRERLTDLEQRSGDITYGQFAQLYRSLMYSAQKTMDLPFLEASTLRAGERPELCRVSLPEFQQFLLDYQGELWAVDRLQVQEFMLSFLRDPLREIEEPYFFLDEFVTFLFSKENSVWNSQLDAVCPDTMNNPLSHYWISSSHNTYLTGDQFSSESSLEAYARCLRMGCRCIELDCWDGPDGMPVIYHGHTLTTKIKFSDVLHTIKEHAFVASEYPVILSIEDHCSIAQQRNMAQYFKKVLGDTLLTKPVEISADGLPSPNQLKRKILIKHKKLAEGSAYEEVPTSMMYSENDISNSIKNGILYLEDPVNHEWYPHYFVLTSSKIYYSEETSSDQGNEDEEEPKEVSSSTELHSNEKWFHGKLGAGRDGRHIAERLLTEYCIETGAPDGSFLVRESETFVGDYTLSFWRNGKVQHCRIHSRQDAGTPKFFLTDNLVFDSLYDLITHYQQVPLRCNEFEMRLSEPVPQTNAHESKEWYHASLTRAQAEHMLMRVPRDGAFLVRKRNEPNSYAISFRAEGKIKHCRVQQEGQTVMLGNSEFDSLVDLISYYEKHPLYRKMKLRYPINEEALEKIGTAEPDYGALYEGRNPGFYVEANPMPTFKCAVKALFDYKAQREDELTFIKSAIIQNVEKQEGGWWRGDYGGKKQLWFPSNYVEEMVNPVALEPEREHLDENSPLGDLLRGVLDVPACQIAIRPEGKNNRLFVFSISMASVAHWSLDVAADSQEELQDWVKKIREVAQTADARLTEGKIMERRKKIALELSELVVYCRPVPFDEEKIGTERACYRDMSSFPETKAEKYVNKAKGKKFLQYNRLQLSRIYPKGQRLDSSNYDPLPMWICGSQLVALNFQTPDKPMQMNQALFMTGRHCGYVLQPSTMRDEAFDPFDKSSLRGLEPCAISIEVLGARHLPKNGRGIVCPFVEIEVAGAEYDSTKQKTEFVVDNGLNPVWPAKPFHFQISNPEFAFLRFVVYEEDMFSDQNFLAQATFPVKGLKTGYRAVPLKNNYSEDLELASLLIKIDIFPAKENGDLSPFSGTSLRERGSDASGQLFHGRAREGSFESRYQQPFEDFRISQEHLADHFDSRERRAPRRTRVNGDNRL
row,SMILES,inhibition
1,CCCC(C)c1nnc(NC(=O)C2CC(=O)N(c3ccc(OCC)cc3)C2)s1 (stereo not drawn),4.32%
2,Cc1ccc(S(=O)(=O)N2CCCCC2)cc1NC(=O)CCNC(=O)c1ccccc1,11.6% (active)
3,CN(CCO)Cc1csc2ccc(Br)cc12,1.91%
4,COC(=O)[C@]12C[C@H](CC(=O)NCCCN3CCCC3=O)C(=O)N(CCc3ccc(OC)c(OC)c3)C1=C[C@H](COCc1ccccc1)O[C@@H]2C,4.14%
5,COc1ccc(-n2ncc3c2CC(C)(C)CC3NC(=O)CCc2c(C)nn(C)c2C)cc1 (stereo not drawn),2.97%
6,CCCOc1ccc(Oc2c(Cl)cnn(Cc3cccc4ccccc34)c2=O)cc1,-1.93%
7,Cc1cc(C)c(NC(=O)CN2CCOCCOCCOCCOCC2)c(C)c1,14% (active)
8,COc1ccc(C(C)=O)cc1COC(=O)Cn1cnc2ccccc2c1=O,5.51%
9,CN(CC(=O)NC1CCCCC1)S(=O)(=O)c1ccc(Br)s1,10.4% (active)
10,COc1ccc2c(c1)CN1CN(CCc3ccccc3)S(=O)(=O)CC21 (stereo not drawn),-10.3%
11,CC(=O)c1c(C)[nH]c(C(=O)OCC(=O)Nc2cc(S(=O)(=O)N3CCCCC3)ccc2C)c1C,11.4% (active)
12,CCCCOCCCNC(=O)C[C@H]1C[C@@]2(C(=O)OC)C(=C[C@H](COCc3ccccc3)O[C@@H]2C)N(Cc2cccc3ccccc23)C1=O,2.09%
13,CCN(CC)C(=O)CC[C@H]1CC[C@]2(CCCN(Cc3ccc(Cl)cc3)C2)O1,3.26%
14,COc1ccc(C(C)=O)cc1COc1ccc(Cl)c(C)c1,2.04%
15,CCOc1ccc(S(=O)(=O)NCCC(=O)NCC2CCCO2)cc1 (stereo not drawn),2.41%
16,O=C(NCCCc1ccccc1)[C@H](Cc1ccccc1)NC1(C(=O)NCCc2c[nH]c3ccccc23)CCC1,-0.08%
17,CCCCCN1CCCCC(NC(=O)C(C)CCC)C1=O (stereo not drawn),0.76%
18,COc1ccccc1C(=O)Nc1ccc(OCC(=O)N2CCCCC2)cc1,3.96%
19,O=C(COC(=O)Cc1ccccc1F)NCCc1ccccc1,-0.55%
20,COC(=O)[C@]12C[C@H](CC(=O)NCC34CC5CC(CC(C5)C3)C4)C(=O)N(Cc3ccc(Cl)cc3Cl)C1=C[C@H](COCc1ccccc1)O[C@@H]2C,-0.03%
21,CN(C(=O)c1cccc(NC(=O)Cc2ccc(NC(=O)C3CCN(C(=O)C4CCCCC4)CC3)cc2)c1)C1CCC1,1.78%
22,COc1ccc(NS(=O)(=O)c2ccc(C)c(C(=O)NCC(c3cccs3)N3CCOCC3)c2)cc1 (stereo not drawn),-3.99%
23,COc1ccc(NC(=O)COC(=O)CNC(=O)C2CCCCC2)cc1,0.1%
